{"source": "PubChem BioAssay AID624309", "about": "(Sanford-Burnham Center for Chemical Genomics, 2012)", "note": "The whole screen tested about 2,000 compounds, of which about 260 (13%) were called active. A selection follows. Unmarked numbers belong to inactive results. Cut-off read from the data, not from the text of the source: active = inhibition mostly above about 42% (no sharp cut-off); inactive = mostly below about 42%."}
{"test_system": "Nicotinate mononucleotide adenylyltransferase NadD (Staphylococcus aureus N315)", "assay": "S. aureus NadD enzyme activity blockers – biochemical, colorimetric, single concentration, confirmation (AID 624309)", "conditions": "purified S. aureus NadD, colorimetric enzyme assay; at 20 µM; hits give high values"}
{"smiles": "COc1cccc(-c2nn(-c3ccccc3)cc2/C=C(\\C#N)C(=O)NCCCn2ccnc2)c1", "inhibition": "2.7%"}
{"smiles": "Cc1ccc(NS(=O)(=O)c2ccc(N/N=C/c3ccccc3OCC(=O)O)c([N+](=O)[O-])c2)c(C)c1", "inhibition": "64.9% (active)"}
{"smiles": "O=C(Nc1ccc(S(=O)(=O)Nc2nccs2)cc1)c1cc(-c2ccncc2)nc2ccccc12", "inhibition": "44.5% (active)"}
{"smiles": "Cc1ccc(Cn2c(C)nc3c(c2=O)c2nc4ccccc4nc2n3Cc2ccco2)cc1", "inhibition": "11.8%"}
{"smiles": "COc1ccc(NS(=O)(=O)c2cc(NC(=O)CC(=O)c3ccc([N+](=O)[O-])cc3)ccc2C)cc1", "inhibition": "28.1%"}
{"smiles": "CC(C)(C)C(=O)Nc1ccc(C(=O)N/N=C/c2ccccc2OC(=O)c2ccc(Cl)cc2Cl)cc1", "inhibition": "0.49%"}
{"smiles": "C[C@H](CO)N1C[C@H](C)[C@H](CN(C)C(=O)Nc2ccc(C(F)(F)F)cc2)Oc2c(NC(=O)c3ccncc3)cccc2C1=O", "inhibition": "27.5%"}
{"smiles": "O=C(O)c1ccc(COCC(F)(F)F)cc1", "inhibition": "10.3%"}
{"smiles": "Cc1ccc(-n2c(SCC(=O)N/N=C/C=C/c3ccccc3[N+](=O)[O-])nc3ccccc3c2=O)cc1", "inhibition": "3.65%"}
{"smiles": "COc1ccc(-n2c(SCC(=O)Nc3sc4c(c3C#N)CCCC4)nnc2-c2ccc(O)cc2)cc1", "inhibition": "6.59%"}
{"smiles": "NC(CSC(c1ccccc1)(c1ccccc1)c1ccc(-c2ccccc2)cc1)C(=O)O", "note": "(centres undefined)", "inhibition": "54.7% (active)"}
{"smiles": "Nc1nc2n(n1)C(c1ccco1)CC(c1ccc(Cl)c(Cl)c1)N2", "note": "(centres undefined)", "inhibition": "13.2%"}
{"smiles": "Cc1ccc(C(=O)NNC(=O)c2cc3cc4ccccc4nc3s2)cc1", "inhibition": "65.5% (active)"}
{"smiles": "COc1ccc(NC(=O)/C(C#N)=C\\c2cc(OC)c(OCc3ccc(C(=O)O)cc3)cc2Br)cc1", "inhibition": "11%"}
{"smiles": "Cc1ccc(Cn2nnc3c(=O)[nH]c(C4CCN(S(=O)(=O)/C=C/c5ccccc5)CC4)nc32)cc1", "inhibition": "37%"}
{"smiles": "CC(=O)Nc1ccc(C(=O)Nc2nc(-c3cc(C)n(Cc4ccccc4)c3C)cs2)cc1", "inhibition": "14.3%"}
{"smiles": "Cn1c2ccccc2c(=O)c2c(=O)n(Cc3ccco3)c(COc3ccccc3)nc21", "inhibition": "10.4%"}
{"smiles": "CCOc1cc(/C=C2/N=C(c3ccc(C(C)(C)C)cc3)OC2=O)cc(Cl)c1OS(C)(=O)=O", "inhibition": "11.4%"}
{"smiles": "CS(=O)(=O)c1sc2nc(-c3ccccc3)cc(-c3ccccc3)c2c1N", "inhibition": "1.76%"}
{"smiles": "C=CC1=C(C(=O)O)N2C(=O)[C@@H](NC(=O)/C(=N/OCC(=O)O)c3csc(N)n3)[C@H]2SC1", "inhibition": "95.8% (active)"}
{"smiles": "CC(=O)Nc1ccc(Nc2cc(C)nc(Nc3ccc(NC(C)=O)cc3)n2)cc1", "inhibition": "9.22%"}
{"smiles": "O=C(CSc1nnc(-c2cccnc2)n1Cc1ccco1)c1ccc(Cl)c(Cl)c1", "inhibition": "32.6%"}
{"smiles": "Nc1ccc2nc3c(=O)[nH]c(=S)[nH]c3nc2c1", "inhibition": "72.4% (active)"}
{"smiles": "COc1ccc(-c2nc3cnccn3c2NC2CCCCC2)cc1-c1cccc(Cl)c1", "inhibition": "18.8%"}
{"smiles": "COc1ccc([N+](=O)[O-])cc1NC(=O)CC1SC(=Nc2cccc(C)c2C)N(/N=C(\\C)c2ccc(C)cc2)C1=O", "note": "(centres undefined)", "inhibition": "-2.98%"}
{"smiles": "CCC(c1nnnn1Cc1ccco1)N(Cc1cc2cc(OC)ccc2[nH]c1=O)C1CCCCC1", "note": "(centres undefined)", "inhibition": "14.9%"}
{"smiles": "O=C(COC(=O)c1cc(=O)[nH]c2ccccc12)Nc1nc(-c2cccc(Br)c2)cs1", "inhibition": "5.44%"}
{"smiles": "Cc1ccc(C(=O)COC(=O)c2cccc(N3C(=O)c4c(C)nc5ccccc5c4C3=O)c2)cc1C", "inhibition": "0.6%"}
{"smiles": "S=c1[nH]nc(-c2cccs2)n1/N=C/c1cn(-c2ccccc2)nc1-c1ccc(Cl)cc1", "inhibition": "6.28%"}
{"smiles": "CCOc1ccc2nc(N3CCCN(C(=O)Nc4ccccc4C)CC3)c(C#N)cc2c1", "inhibition": "-3.08%"}
{"smiles": "COc1ccc(C(=O)Nc2cccc(/C=C(/CCC(=O)O)c3nc4ccccc4s3)c2)cc1", "inhibition": "35.7%"}
{"smiles": "O=C(Nc1ccc(NC(=O)c2cccs2)cc1)c1ccc2ccccc2c1", "inhibition": "-0.66%"}
{"smiles": "CCCn1c(C)cc(-c2csc(NC(=O)CCc3nc4ccccc4c(=O)[nH]3)n2)c1C", "inhibition": "25.1%"}
{"smiles": "O=C(N/N=C/c1ccc(Cl)cc1)c1nc2ccc([N+](=O)[O-])cc2c(=O)[nH]1", "inhibition": "9.54%"}
{"smiles": "Cc1ccc2nc(/C(C#N)=C\\c3ccc(OC(=O)c4cccs4)cc3)[nH]c2c1", "inhibition": "21%"}
{"smiles": "Cc1ccc(-c2nc(-c3cccnc3)sc2CC(=O)Nc2ccc(C)c(Cl)c2)cc1", "inhibition": "-1.82%"}
{"smiles": "Cc1ccc(N2C(=O)C3N=NN(CC(=O)N4N=C(c5cccc6ccccc56)CC4c4ccccc4)C3C2=O)cc1", "note": "(centres undefined)", "inhibition": "33.1%"}
{"smiles": "Cc1ccc(Cn2c(=N)c(S(=O)(=O)c3ccc(C)cc3)cc3c(=O)n4ccccc4nc32)cc1", "inhibition": "20.4%"}
{"smiles": "O=C(Nc1nnc(-c2ccccc2)o1)c1cc(-c2cccs2)nc2ccccc12", "inhibition": "55.5% (active)"}
{"smiles": "Cc1nn2c(c1-c1ccccc1)N=C(c1ccco1)CC2c1ccccc1", "note": "(centres undefined)", "inhibition": "21.2%"}
{"smiles": "O=C(Nc1cccc(-c2nc3ccccc3[nH]2)c1)c1ccc(C(=O)Nc2cccc(-c3nc4ccccc4[nH]3)c2)cc1", "inhibition": "34.9%"}
{"smiles": "Cc1cc(C(=O)CSc2nc(N)cc(=O)[nH]2)c(C)n1CCc1ccc(Cl)cc1", "inhibition": "21.5%"}
{"smiles": "Cc1oc2c(C)c3oc(=O)c(CC(=O)N[C@@H](CC(C)C)C(=O)N[C@@H](Cc4ccccc4)C(=O)O)c(C)c3cc2c1C", "inhibition": "43.8%"}
{"smiles": "CCn1cc(C(=O)NCCCN2CCCCCC2)c(=O)c2cc(S(=O)(=O)N3CCc4ccccc4C3)ccc21", "inhibition": "-16.2%"}
{"smiles": "Cc1cc(N2C(=O)C(O)=C(C(=O)c3ccc(C)o3)C2c2ccc(OCc3ccccc3)cc2)no1", "note": "(centres undefined)", "inhibition": "51.4% (active)"}
{"smiles": "CCCn1c(C(C)Nc2nc(-c3ccc(C)cc3)cs2)nc2cc(Cl)c(N3CCCCC3)cc21", "note": "(centres undefined)", "inhibition": "0.81%"}
{"smiles": "O=C(NC(Cc1c[nH]c2ccccc12)C(=O)N/N=C/c1ccc(Br)cc1)c1cccs1", "note": "(centres undefined)", "inhibition": "25.7%"}
{"smiles": "O=C(COC(=O)c1ccc(Oc2ccccc2)cc1)Nc1nnc(-c2ccccc2)o1", "inhibition": "72.6% (active)"}
{"smiles": "COc1cccc(OCc2cc(/C=N/NC(=O)c3nc(Cl)c(Cl)c(N)c3Cl)ccc2OC)c1", "inhibition": "25.3%"}
{"smiles": "COc1cc(C2CC(=O)N3CN(Cc4ccccc4)CSC3=C2C#N)ccc1OCc1ccccc1", "note": "(centres undefined)", "inhibition": "4.07%"}
{"smiles": "O=C1Nc2cc(C(=O)N3CCN(c4ccc(F)cc4)CC3)ccc2NC1CSCc1cccc(F)c1", "note": "(centres undefined)", "inhibition": "41.8%"}
{"smiles": "Cc1nc(N2CCN(c3ccccn3)CC2)c2c(C)c(C(=O)Nc3ccc(F)c(Cl)c3)sc2n1", "inhibition": "3.33%"}
{"smiles": "Cc1cccc(NC(=O)c2sc3nc4c(c(-c5ccco5)c3c2N)CCC4)c1", "inhibition": "21.1%"}
{"smiles": "CCOc1ccc(NC(=O)c2ccc(NC(=O)COC(=O)c3ccc(NC(=O)CC#N)cc3)cc2)cc1", "inhibition": "15.8%"}
{"smiles": "N#CC1=C(SCc2ccc(C#N)cc2)N=C(N)C(c2nc(-c3ccccc3)cs2)C12CCCCC2", "note": "(centres undefined)", "inhibition": "24.2%"}
{"smiles": "CC(C)c1ccc2c(c1)c(SC(C)(C)C)c(CC(C)(C)C(=O)O)n2Cc1ccc(Cl)cc1", "inhibition": "28.1%"}
{"smiles": "Cc1ccc(C(=O)Oc2coc(CSc3nnc(NC(=O)c4cccs4)s3)cc2=O)cc1C", "inhibition": "13.8%"}
{"smiles": "COc1ccc(NS(=O)(=O)c2ccc(NC(=S)NC(=O)/C=C/c3ccc(C)cc3)cc2)nn1", "inhibition": "58.1% (active)"}
{"smiles": "CCOc1ccc(-c2n[nH]c(=S)n2/N=C/c2cc3c(cc2[N+](=O)[O-])OCO3)cc1", "inhibition": "4.81%"}
